Results published in PubChem BioAssay (Tox21).
Records with an inconclusive call do not appear. Entries that show only a call come without a potency. Active and inactive are the calls of the source. Unless noted, calls come from the whole dose curve; as a rule, active = well fitted curve in the direction sought with a large enough effect in the repeat runs; inconclusive = weak or mixed curves; inactive = no such curve, though single readings can be large; an effect the other way counts as inactive or inconclusive.

Key:
[1] = qHTS assay for small molecule agonists of the p53 signaling pathway (AID 651631; calls by dose curve; note: nearly all actives have a fitted effect of over 15% in size)
Summary of the method: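 We treat p53RE-bla HCT-116 cells with compounds for 16 h at 37 °C, add LiveBLAzer B/G FRET substrate for 2 h at room temperature, and measure fluorescence intensity.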

[2] = qHTS assay for small molecules that induce genotoxicity in human embryonic kidney cells expressing luciferase-tagged ATAD5 (AID 651632); note: nearly all actives have a fitted effect of over 15% in size
Summary of the method: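 A rise in luciferase signal from ATAD5-tagged HEK293T cells marks genetic stress. Cells were exposed to compounds for 16 hr at 37C, 5% CO2, then luciferase was quantified after a 30 min room-temperature incubation with Amplite.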

[3] = qHTS assay for small molecule agonists of the p53 signaling pathway - cell viability (AID 651633; calls by dose curve; note: nearly all actives have a fitted effect of over 30% in size; note: potency is the fitted concentration of half-maximal effect)
Summary of the method: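 p53RE-bla cells, seeded at 4,000 per well and rested 5 h at 37 C/5% CO2, received compounds in DMSO for 16 h at 37 C. CellTiter-Glo was then added, and luminescence was read after 30 min at room temperature to gauge cytotoxicity.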

[4] = qHTS assay for small molecules that induce genotoxicity in human embryonic kidney cells expressing luciferase-tagged ATAD5 - cell viability (AID 651634; calls by dose curve; note: nearly all actives have a fitted effect of over 25% in size; note: potency is the fitted concentration of half-maximal effect)
Summary of the method: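 Cytotoxicity counter-readout: after 15.5 hr compound treatment at 37C, live-cell protease activity in ATAD5-luciferase HEK293T cells measured by CellTiter-Fluor fluorescence, 30 min development at 37C.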

[5] = qHTS assay for small molecule disruptors of the mitochondrial membrane potential - cell viability (AID 720634; calls by dose curve;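 note: human HepG2 liver cancer cells; series mostly up to about 83 µM; nearly all actives have a fitted effect of over 20% in size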)
Summary of the method: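 Cytotoxicity was quantified from ATP content by CellTiter-Glo luminescence in the same wells as the MMP dye read-out. HepG2 (2,000 cells/well) were plated overnight and exposed to compounds for 1 hr at 37 C.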

[6] = qHTS assay for small molecule disruptors of the mitochondrial membrane potential (AID 720635)
Summary of the method: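 HepG2 cells (2,000/well) attached overnight at 37C, then took compound for 1 hr at 37C, 5% CO2. Mito-MPS dye was added for 30 min; fluorescence was read at 490/535 nm (monomers) and 540/590 nm (aggregates).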

[7] = qHTS assay to test for compound auto fluorescence at 590 nm (red) in HepG2 cells (AID 720674)
Summary of the method: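 Compound auto-fluorescence is scored relative to Rose Bengal sodium, measured at 540/590 nm in live HepG2 cultures after 1 hr compound contact (37 C, 5% CO2).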

[8] = qHTS assay to test for compound auto fluorescence at 590 nm (red) in HEK293 cells (AID 720679)
Summary of the method: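 Intensity at 540nm excitation and 590nm emission is reported as Rose Bengal sodium-equivalent autofluorescence. Measurements followed overnight exposure (37C, 5% CO2) of HEK293 cells, 2,000 per well, to 23 nL compound.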

[9] = qHTS assay to test for compound auto fluorescence at 460 nm (blue) in HEK293 cell free culture (AID 720681)
Summary of the method: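 Test compounds were pinned into cell-free culture medium (DMEM with 10% FBS) and fluorescence was read directly at Ex/Em 405/460 nm. Signals were expressed as fluorescence equivalents of triamterene, with DMSO vehicle as control.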

[10] = qHTS assay to test for compound auto fluorescence at 535 nm (green) in HEK293 cell free culture (AID 720682)
Summary of the method: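 Green-channel intensity (Ex/Em 485/535 nm) was recorded from compound-treated wells containing only DMEM with 10% FBS. Fluorescein provided the equivalency standard.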

[11] = qHTS assay to test for compound auto fluorescence at 590 nm (red) in HEK293 cell free culture (AID 720683)
Summary of the method: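 Tox21 10K library compounds were pinned into cell-free DMEM with 10% FBS and fluorescence was read at excitation 540 nm. Activity is expressed as Rose Bengal sodium equivalency.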

[12] = qHTS assay to test for compound auto fluorescence at 590 nm (red) in HepG2 cell free culture (AID 720684)
Summary of the method: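 Readout: intrinsic compound fluorescence at 590 nm emission after 540 nm excitation, scaled to Rose Bengal sodium. Matrix was cell-free MEM with 10% FBS; DMSO vehicle wells served as control.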

[13] = qHTS assay to test for compound auto fluorescence at 535 nm (green) in HepG2 cell free culture (AID 720686)
[14] = qHTS assay to test for compound auto fluorescence at 460 nm (blue) in HepG2 cells (AID 720687)
Summary of the method: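 Cells (2,000/well in MEM with 10% FBS) attached overnight at 37 C, then were exposed to compound or DMSO for 1 hr at 37 C, 5% CO2. Fluorescence read at Ex/Em 405/460 nm, expressed as triamterene-equivalent signal.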

[15] = target: Glucocorticoid receptor (Homo sapiens) (UniProt P04150); test: qHTS assay to identify small molecule agonists of the glucocorticoid receptor (GR) signaling pathway (AID 720691; active = well fitted activation curve with a large enough effect in the signal ratio in the repeat runs, not every such curve was filed as active; the % refers to the signal ratio)
Summary of the method: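 Agonist-mode qHTS in HeLa cells stably expressing a glucocorticoid-response-element beta-lactamase reporter. Fluorescence intensity read with FRET substrate (2 h, room temperature) after 18 h compound treatment at 37 C.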

[16] = target: Glucocorticoid receptor (Homo sapiens) (UniProt P04150); test: qHTS assay to identify small molecule antagonists of the glucocorticoid receptor (GR) signaling pathway (AID 720692; active = well fitted inhibition curve with a large enough effect in the signal ratio in the repeat runs, not every such curve was filed as active; the % refers to the signal ratio; note: potency is the fitted concentration of half-maximal effect)
Summary of the method: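 Inhibition of dexamethasone-driven (5 nM final) beta-lactamase expression was measured in GRE-reporter HeLa cells over 18 h at 37C. Fluorescence was read after 2 h with the B/G FRET substrate at room temperature.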

[17] = qHTS assay to identify small molecule antagonists of the glucocorticoid receptor (GR) signaling pathway - cell viability counter screen (AID 720693); note: nearly all actives have a fitted effect of over 55% in size; note: potency is the fitted concentration of half-maximal effect
[18] = qHTS assay for identifying genotoxic compounds that show differential cytotoxicity against isogenic chicken DT40 cell lines with known DNA damage response pathways - wild type cell line (AID 743012); note: potency is the fitted concentration of half-maximal effect; nearly all actives have a fitted effect of over 60% in size
Summary of the method: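 Viability by ATP luminescence (CellTiter-Glo, 30 min RT) after 40 h compound treatment at 37 C/5% CO2, using 300 parental DNA repair-proficient DT40 cells per well.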

[19] = qHTS assay for identifying genotoxic compounds that show differential cytotoxicity against isogenic chicken DT40 cell lines with known DNA damage response pathways - Rev3 mutant cell line (AID 743014); note: potency is the fitted concentration of half-maximal effect; nearly all actives have a fitted effect of over 55% in size
[20] = qHTS assay for identifying genotoxic compounds that show differential cytotoxicity against isogenic chicken DT40 cell lines with known DNA damage response pathways - Rad54/Ku70 mutant cell line (AID 743015); note: potency is the fitted concentration of half-maximal effect; nearly all actives have a fitted effect of over 60% in size
[21] = qHTS assay to identify small molecule antagonists of the androgen receptor (AR) signaling pathway - cell viability counter screen (AID 743033; note: nearly all actives have a fitted effect of over 45% in size; note: potency is the fitted concentration of half-maximal effect)
[22] = qHTS assay to identify small molecule antagonists of the thyroid receptor (TR) signaling pathway - cell viability counter screen (AID 743064); note: nearly all actives have a fitted effect of over 50% in size; note: potency is the fitted concentration of half-maximal effect
Summary of the method: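 In rat pituitary GH3.TRE-Luc reporter cells co-exposed to compound and 1 nM T3 for 23.5 h, cytotoxicity was assessed with CellTiter-Fluor in the same wells, read by fluorescence.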

[23] = tested on: thyroid hormone receptor (rat, GH3 cells); test: qHTS assay to identify small molecule agonists of the thyroid receptor (TR) signaling pathway (AID 743066; calls by dose curve)
[24] = target: Estrogen receptor (Homo sapiens) (UniProt P03372); test: qHTS assay to identify small molecule antagonists of the estrogen receptor alpha (ER-alpha) signaling pathway (AID 743069; active = well fitted curve in the direction sought with a large enough effect in the signal ratio in the repeat runs, not every such curve was filed as active; the % refers to the signal ratio)
Summary of the method: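 Screening used a UAS-driven beta-lactamase reporter integrated into HEK293 cells expressing ER-alpha, stimulated with 17beta-estradiol alongside test compounds over 18 hr at 37C; signal came from LiveBLAzer B/G FRET fluorescence.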

[25] = qHTS assay to identify small molecule antagonists of the estrogen receptor alpha (ER-alpha) signaling pathway - cell viability counter screen (AID 743074; calls by dose curve; note: nearly all actives have a fitted effect of over 45% in size; note: potency is the fitted concentration of half-maximal effect)
[26] = target: Estrogen receptor (Homo sapiens) (UniProt P03372); test: qHTS assay to identify small molecule agonists of the estrogen receptor alpha (ER-alpha) signaling pathway (AID 743075; calls by dose curve)
[27] = target: Estrogen receptor (Homo sapiens) (UniProt P03372); test: qHTS assay to identify small molecule agonists of the estrogen receptor alpha (ER-alpha) signaling pathway using the BG1 cell line (AID 743079); note: nearly all actives have a fitted effect of over 20% in size
[28] = qHTS assay to identify small molecule antagonists of the estrogen receptor alpha (ER-alpha) signaling pathway using the BG1 cell line (AID 743080; calls by dose curve;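 note: BG1 cells stimulated with 17beta-estradiol alongside compound; series mostly up to about 70 µM; nearly all actives have a fitted effect of over 25% in size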)
Summary of the method: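 BG1Luc4E2, endogenous ER-alpha, 4xERE-luc; 5 d charcoal-stripped FBS, phenol red free; 24 h plating; cpd + 17beta-estradiol 21.5 h, 37 C/5% CO2; CellTiter-Fluor viability 30 min, then ONE-Glo luciferase 30 min RT.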

Aromatase (Homo sapiens) = Aromatase (Homo sapiens) (UniProt P11511); test: qHTS assay to identify aromatase inhibitors (AID 743083); note: series mostly up to about 70 µM; nearly all actives have a fitted effect of over 55% in size
[29] = qHTS assay to identify aromatase inhibitors - cell viability counter screen (AID 743084);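 note: cells stimulated with testosterone during compound exposure; nearly all actives have a fitted effect of over 55% in size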
[30] = target: Aryl hydrocarbon receptor (Homo sapiens) (UniProt P35869); test: qHTS assay to identify small molecule that activate the aryl hydrocarbon receptor (AhR) signaling pathway (AID 743085);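 note: HG2L7.5c1 human HepG2 liver cells with stably integrated DRE-driven firefly reporter; series mostly up to about 70 µM; nearly all actives have a fitted effect of over 15% in size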
Summary of the method: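 AhR agonist activity is inferred from enhanced light output of a DRE-controlled firefly luciferase reporter in HepG2 cells, measured with ONE-Glo following 24 h treatment at 37C.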

[31] = target: Peroxisome proliferator-activated receptor gamma (Homo sapiens) (UniProt P37231); test: qHTS assay to identify small molecule agonists of the peroxisome proliferator-activated receptor gamma (PPARg) signaling pathway (AID 743094; active = well fitted activation curve with a large enough effect in the signal ratio in the repeat runs, not every such curve was filed as active; the % refers to the signal ratio)
Summary of the method: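 Agonist activity was taken from a beta-lactamase reporter (FRET substrate, 1 h at room temperature) in HEK293H cells carrying a PPARg UAS-bla construct. Compounds in DMSO were incubated 17 h at 37C after a 5 h cell pre-incubation.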

[32] = target: Androgen receptor (Homo sapiens) (UniProt P10275); test: qHTS assay to identify small molecule antagonists of the androgen receptor (AR) signaling pathway (AID 743035; active = well fitted inhibition curve with a large enough effect in the signal ratio in the repeat runs, not every such curve was filed as active; the % refers to the signal ratio; note: potency is the fitted concentration of half-maximal effect)
Summary of the method: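 Antagonist mode: AR-bla HEK293 cells co-treated with test compounds and agonist R1881 for 16 h at 37C, 5% CO2. Beta-lactamase activity read as FRET fluorescence after 2 h room-temperature substrate loading.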

[33] = target: Androgen receptor (Homo sapiens) (UniProt P10275); test: qHTS assay to identify small molecule agonists of the androgen receptor (AR) signaling pathway (AID 743036; active = well fitted activation curve with a large enough effect in the signal ratio in the repeat runs, with a control signal flat, not every such curve was filed as active; the % refers to the signal ratio)
Summary of the method: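 Cell-based FRET reporter assay: HEK293 line with a UAS-beta-lactamase construct, compounds added in DMSO, 16 h exposure at 37C, then 2 h substrate step at room temperature and fluorescence intensity read.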

[34] = target: Androgen receptor (Homo sapiens) (UniProt P10275); test: qHTS assay to identify small molecule agonists of the androgen receptor (AR) signaling pathway using the MDA cell line (AID 743040; note: nearly all actives have a fitted effect of over 20% in size)
Summary of the method: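 Agonist activity is measured as luciferase luminescence in human MDA-kb2 cells whose MMTV reporter responds to both AR and GR. Compounds in DMSO incubate 16 h at 37C, 0% CO2, and ONE-Glo is read after 30 min.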

[35] = qHTS assay to identify small molecule antagonists of the thyroid receptor (TR) signaling pathway (AID 743065)
Summary of the method: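 GH3.TRE-Luc rat pituitary cells carrying two TR response elements driving luciferase were plated for 4 h, given compound plus 1 nM T3 (final), and incubated 23.5 h at 37 C. ONE-Glo luminescence measured reporter inhibition; CellTiter-Fluor fluorescence tracked cytotoxicity.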

[36] = qHTS assay to identify small molecule antagonists of the estrogen receptor alpha (ER-alpha) signaling pathway using the BG1 cell line - cell viability counter screen (AID 743081);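 note: compound given together with 17beta-estradiol as the ER stimulus; series mostly up to about 70 µM; nearly all actives have a fitted effect of over 45% in size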
[37] = qHTS assay to identify small molecule that activate the aryl hydrocarbon receptor (AhR) signaling pathway - cell viability counter screen (AID 743086); note: potency is the fitted concentration of half-maximal effect; nearly all actives have a fitted effect of over 45% in size
Summary of the method: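 HepG2-AhR-luc (HG2L7.5c1) cells, 4000/well, were preincubated 5 h at 37C, exposed to compound in qHTS format for 24 hr at 37C, then given CellTiter-Fluor for 30 min; viability was read as fluorescence in the reporter wells.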

[38] = target: Acetylcholinesterase (Homo sapiens) (UniProt P22303); test: Acetylcholinesterase (AChE) small molecule antagonists: enzyme-based qHTS assay with human liver microsomes (AID 1347399; calls by dose curve; note: nearly all actives have a fitted effect of over 60% in size); conditions: Potency: qHTS inhibition; outcome: qHTS inhibition
Summary of the method: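 Recombinant human AChE (50 mU/mL in the enzyme mix) and human liver microsomes (0.25 mg/mL final) were preincubated with compound and NADPH (0.25 mg/mL final) for 30 min at 37 C. Acetylthiocholine/DTNB was then added; thiocholine was read colorimetrically after 10 min at room temperature.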

Sequence of Androgen receptor (Homo sapiens) (P10275 whole entry, looked up): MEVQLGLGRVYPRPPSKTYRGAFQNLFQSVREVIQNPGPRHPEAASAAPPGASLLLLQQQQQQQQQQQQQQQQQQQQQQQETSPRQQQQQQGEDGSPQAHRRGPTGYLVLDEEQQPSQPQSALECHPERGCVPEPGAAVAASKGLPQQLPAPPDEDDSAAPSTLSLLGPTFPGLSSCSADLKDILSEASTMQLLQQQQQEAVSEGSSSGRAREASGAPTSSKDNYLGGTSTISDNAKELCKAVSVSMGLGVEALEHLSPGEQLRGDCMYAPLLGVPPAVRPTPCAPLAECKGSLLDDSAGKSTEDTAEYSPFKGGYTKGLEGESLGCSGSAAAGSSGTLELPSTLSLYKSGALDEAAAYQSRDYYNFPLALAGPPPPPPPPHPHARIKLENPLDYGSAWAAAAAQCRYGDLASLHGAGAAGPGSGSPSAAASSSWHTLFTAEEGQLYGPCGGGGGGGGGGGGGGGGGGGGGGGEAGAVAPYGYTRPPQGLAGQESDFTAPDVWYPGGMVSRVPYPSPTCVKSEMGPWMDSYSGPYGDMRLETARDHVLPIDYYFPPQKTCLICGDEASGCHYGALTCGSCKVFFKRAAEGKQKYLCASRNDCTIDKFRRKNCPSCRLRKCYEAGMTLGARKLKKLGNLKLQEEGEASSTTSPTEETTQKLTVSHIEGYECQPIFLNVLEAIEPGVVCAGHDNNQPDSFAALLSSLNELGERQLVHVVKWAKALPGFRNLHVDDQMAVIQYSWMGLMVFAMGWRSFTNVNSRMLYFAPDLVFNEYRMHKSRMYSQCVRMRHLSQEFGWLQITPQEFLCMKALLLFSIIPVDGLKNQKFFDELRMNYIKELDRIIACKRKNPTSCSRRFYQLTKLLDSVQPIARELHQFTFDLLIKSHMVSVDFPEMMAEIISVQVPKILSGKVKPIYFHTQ
Sequence of Estrogen receptor (Homo sapiens) (P03372 whole entry, looked up): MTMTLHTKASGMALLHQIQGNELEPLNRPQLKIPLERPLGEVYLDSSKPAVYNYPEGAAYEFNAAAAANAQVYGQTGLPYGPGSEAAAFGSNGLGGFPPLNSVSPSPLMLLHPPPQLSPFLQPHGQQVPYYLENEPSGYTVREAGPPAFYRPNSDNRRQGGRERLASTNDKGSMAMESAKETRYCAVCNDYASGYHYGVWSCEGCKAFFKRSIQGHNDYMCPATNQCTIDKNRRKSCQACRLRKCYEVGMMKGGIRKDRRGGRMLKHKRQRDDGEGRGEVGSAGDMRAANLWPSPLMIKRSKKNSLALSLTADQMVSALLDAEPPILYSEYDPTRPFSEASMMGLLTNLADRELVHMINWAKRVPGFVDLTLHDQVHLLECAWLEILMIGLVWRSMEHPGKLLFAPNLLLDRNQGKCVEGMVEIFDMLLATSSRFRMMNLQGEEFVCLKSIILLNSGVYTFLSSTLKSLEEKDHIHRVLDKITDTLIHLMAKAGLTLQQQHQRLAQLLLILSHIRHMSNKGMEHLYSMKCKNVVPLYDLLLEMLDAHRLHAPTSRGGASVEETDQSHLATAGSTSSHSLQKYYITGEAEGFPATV
Sequence of Glucocorticoid receptor (Homo sapiens) (P04150 whole entry, looked up): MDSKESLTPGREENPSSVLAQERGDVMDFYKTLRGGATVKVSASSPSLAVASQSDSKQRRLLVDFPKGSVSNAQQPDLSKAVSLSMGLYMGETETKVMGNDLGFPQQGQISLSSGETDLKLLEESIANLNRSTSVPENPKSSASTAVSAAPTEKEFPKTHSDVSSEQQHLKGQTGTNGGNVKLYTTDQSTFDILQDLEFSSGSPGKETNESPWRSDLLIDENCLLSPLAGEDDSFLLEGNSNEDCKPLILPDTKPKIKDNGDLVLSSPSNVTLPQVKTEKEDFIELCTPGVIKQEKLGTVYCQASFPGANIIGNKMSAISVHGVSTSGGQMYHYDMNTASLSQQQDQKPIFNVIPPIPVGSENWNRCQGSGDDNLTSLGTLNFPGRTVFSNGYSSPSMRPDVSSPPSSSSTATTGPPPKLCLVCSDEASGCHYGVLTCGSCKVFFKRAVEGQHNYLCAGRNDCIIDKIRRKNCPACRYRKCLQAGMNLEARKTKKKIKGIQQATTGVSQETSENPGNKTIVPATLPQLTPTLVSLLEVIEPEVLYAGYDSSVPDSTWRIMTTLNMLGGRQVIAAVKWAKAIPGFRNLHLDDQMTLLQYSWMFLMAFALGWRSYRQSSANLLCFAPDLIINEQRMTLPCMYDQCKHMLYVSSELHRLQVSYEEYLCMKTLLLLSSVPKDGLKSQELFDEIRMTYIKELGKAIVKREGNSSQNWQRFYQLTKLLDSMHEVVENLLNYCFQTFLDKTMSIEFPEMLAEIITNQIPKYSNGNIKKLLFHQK
Sequence of Aryl hydrocarbon receptor (Homo sapiens) (P35869 whole entry, looked up): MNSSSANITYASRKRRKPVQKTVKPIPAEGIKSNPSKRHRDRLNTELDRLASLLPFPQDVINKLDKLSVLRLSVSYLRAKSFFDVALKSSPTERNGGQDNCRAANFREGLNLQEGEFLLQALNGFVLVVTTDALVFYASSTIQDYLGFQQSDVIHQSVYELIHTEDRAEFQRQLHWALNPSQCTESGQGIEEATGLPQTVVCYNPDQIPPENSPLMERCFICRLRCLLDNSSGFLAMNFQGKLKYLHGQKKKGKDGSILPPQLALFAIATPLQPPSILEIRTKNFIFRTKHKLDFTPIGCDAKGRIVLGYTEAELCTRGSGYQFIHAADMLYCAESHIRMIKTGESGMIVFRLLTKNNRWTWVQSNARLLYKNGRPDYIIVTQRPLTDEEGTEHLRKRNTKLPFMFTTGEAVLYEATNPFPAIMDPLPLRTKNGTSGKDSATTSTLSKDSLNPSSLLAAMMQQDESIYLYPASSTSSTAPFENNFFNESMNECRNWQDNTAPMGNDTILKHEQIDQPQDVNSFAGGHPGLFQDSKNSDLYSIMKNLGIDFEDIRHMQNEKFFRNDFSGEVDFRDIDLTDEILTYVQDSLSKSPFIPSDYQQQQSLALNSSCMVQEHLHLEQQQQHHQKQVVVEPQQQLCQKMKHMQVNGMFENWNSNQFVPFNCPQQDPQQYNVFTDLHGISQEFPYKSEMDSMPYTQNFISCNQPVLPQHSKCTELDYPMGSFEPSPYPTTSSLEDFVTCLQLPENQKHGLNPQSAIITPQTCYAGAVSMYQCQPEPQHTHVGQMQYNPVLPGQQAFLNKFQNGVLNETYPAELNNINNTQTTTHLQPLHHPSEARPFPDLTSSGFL
Sequence of Peroxisome proliferator-activated receptor gamma (Homo sapiens) (P37231 whole entry, looked up): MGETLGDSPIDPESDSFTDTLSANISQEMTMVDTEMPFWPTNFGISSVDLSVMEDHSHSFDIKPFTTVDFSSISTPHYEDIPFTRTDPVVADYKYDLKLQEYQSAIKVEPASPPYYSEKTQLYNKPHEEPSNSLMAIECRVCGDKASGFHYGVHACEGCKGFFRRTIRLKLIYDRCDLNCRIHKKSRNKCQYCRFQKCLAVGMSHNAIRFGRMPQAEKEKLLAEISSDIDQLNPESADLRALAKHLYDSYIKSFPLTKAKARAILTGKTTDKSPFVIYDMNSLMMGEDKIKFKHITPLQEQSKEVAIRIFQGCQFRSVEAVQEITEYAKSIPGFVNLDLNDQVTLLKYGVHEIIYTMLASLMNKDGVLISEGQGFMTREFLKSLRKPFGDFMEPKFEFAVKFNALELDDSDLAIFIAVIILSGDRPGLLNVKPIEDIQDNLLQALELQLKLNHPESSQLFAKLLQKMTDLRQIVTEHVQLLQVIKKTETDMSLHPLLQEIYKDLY
Sequence of Aromatase (Homo sapiens) (P11511 whole entry, looked up): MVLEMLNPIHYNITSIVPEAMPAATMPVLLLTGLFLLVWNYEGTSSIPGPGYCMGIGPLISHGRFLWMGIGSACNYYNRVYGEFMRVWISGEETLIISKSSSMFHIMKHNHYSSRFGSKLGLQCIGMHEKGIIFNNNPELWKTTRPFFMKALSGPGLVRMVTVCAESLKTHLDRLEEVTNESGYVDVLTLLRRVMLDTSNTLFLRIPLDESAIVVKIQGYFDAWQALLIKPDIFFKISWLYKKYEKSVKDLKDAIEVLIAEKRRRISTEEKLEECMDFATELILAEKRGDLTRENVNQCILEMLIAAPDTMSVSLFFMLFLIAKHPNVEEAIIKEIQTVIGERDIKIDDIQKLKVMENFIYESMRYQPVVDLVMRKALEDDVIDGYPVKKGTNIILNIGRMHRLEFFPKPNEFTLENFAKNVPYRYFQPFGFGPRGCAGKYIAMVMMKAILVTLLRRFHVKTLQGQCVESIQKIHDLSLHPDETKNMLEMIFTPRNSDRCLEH
Sequence of Acetylcholinesterase (Homo sapiens) (P22303 whole entry, looked up): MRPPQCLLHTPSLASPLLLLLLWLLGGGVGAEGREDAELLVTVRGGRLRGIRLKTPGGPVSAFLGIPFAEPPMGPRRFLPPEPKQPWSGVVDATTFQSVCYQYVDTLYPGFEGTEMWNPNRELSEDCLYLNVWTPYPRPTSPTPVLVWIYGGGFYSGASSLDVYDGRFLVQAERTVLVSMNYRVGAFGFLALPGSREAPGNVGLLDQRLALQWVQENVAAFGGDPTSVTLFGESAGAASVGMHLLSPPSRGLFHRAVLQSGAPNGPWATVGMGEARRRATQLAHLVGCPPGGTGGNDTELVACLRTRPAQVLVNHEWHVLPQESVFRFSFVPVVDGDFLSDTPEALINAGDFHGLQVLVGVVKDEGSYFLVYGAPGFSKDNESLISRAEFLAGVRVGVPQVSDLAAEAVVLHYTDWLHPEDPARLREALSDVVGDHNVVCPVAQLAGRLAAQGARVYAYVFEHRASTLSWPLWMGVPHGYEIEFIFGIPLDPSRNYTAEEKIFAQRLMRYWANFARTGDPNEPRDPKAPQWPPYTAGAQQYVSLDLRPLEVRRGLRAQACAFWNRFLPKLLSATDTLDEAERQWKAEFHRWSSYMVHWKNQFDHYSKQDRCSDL

CCC(=O)O[C@H]1[C@@H](N2CCCCC2)C[C@H]2[C@@H]3CC[C@H]4C[C@H](OC(C)=O)[C@@H](N5CCCCC5)C[C@]4(C)[C@H]3CC[C@@]21C
Potency [1]: inactive | outcome [2]: inactive | Potency [3]: inactive | Potency [4]: inactive | outcome [5]: inactive | Potency [6]: inactive | outcome [7]: inactive | outcome [8]: inactive | outcome [9]: inactive | outcome [10]: inactive | outcome [11]: inactive | outcome [12]: inactive | outcome [13]: inactive | outcome [14]: inactive | outcome [15]: inactive | Potency [16]: inactive | Potency [17]: inactive | Potency [18]: 2.37 µM (active) | Potency [19]: 3.35 µM (active) | Potency [20]: 3.76 µM (active) | Potency [21]: inactive | Potency [22]: inactive | outcome [23]: inactive | outcome [24]: inactive | Potency [25]: inactive | Potency [26]: inactive | Potency [27]: inactive | outcome [28]: inactive | Potency (Aromatase (Homo sapiens)): inactive | outcome [29]: inactive | outcome [30]: inactive | outcome [31]: inactive

CN1C2CCC1CC(OC(c1ccccc1)c1ccc(Cl)cc1)C2 (configuration not stated)
outcome [2]: inactive | Potency [3]: 29.8 µM (active) | Potency [4]: 26.6 µM (active) | outcome [5]: inactive | outcome [7]: inactive | outcome [8]: inactive | outcome [9]: inactive | outcome [10]: inactive | outcome [11]: inactive | outcome [12]: inactive | outcome [13]: inactive | outcome [14]: inactive | Potency [16]: 21.3 µM (active) | Potency [17]: 23.9 µM (active) | Potency [18]: 2.11 µM (active) | Potency [19]: 2.98 µM (active) | Potency [20]: 4.22 µM (active) | Potency [21]: 15.1 µM (active) | Potency [32]: 21.3 µM (active) | outcome [33]: inactive | outcome [34]: inactive | Potency [22]: 4.73 µM (active) | Potency [35]: 5.96 µM (active) | Potency [25]: 23.9 µM (active) | Potency [26]: inactive | Potency [36]: inactive | outcome [30]: inactive | Potency [37]: 23.7 µM (active) | outcome [31]: inactive

CCN(CC)CCCC(C)Nc1c2ccc(Cl)cc2nc2ccc(OC)cc12 (configuration not stated)
Potency [38]: inactive
